From ChEMBL document CHEMBL3988442, “University of Dundee, Small-Polar-MMV Screening Library” (2021) come the findings set out here.

Holding throughout (design): scale not given: direction of the effect not stated beside the values
For assay [1], the target named is Protein translocase subunit SecA (Escherichia coli (strain K12)) (UniProt P10408). The experiment in a line: Assay to Identify E. coli SecA ATPase Inhibitors. The class given is functional. Conditions: 30 µM.
Assay [2] deals with T1, Ubiquitin-activating enzyme e1, putative (Leishmania donovani (strain BPK282A1)) (UniProt E9BSI1).
T1 sequence (whole entry): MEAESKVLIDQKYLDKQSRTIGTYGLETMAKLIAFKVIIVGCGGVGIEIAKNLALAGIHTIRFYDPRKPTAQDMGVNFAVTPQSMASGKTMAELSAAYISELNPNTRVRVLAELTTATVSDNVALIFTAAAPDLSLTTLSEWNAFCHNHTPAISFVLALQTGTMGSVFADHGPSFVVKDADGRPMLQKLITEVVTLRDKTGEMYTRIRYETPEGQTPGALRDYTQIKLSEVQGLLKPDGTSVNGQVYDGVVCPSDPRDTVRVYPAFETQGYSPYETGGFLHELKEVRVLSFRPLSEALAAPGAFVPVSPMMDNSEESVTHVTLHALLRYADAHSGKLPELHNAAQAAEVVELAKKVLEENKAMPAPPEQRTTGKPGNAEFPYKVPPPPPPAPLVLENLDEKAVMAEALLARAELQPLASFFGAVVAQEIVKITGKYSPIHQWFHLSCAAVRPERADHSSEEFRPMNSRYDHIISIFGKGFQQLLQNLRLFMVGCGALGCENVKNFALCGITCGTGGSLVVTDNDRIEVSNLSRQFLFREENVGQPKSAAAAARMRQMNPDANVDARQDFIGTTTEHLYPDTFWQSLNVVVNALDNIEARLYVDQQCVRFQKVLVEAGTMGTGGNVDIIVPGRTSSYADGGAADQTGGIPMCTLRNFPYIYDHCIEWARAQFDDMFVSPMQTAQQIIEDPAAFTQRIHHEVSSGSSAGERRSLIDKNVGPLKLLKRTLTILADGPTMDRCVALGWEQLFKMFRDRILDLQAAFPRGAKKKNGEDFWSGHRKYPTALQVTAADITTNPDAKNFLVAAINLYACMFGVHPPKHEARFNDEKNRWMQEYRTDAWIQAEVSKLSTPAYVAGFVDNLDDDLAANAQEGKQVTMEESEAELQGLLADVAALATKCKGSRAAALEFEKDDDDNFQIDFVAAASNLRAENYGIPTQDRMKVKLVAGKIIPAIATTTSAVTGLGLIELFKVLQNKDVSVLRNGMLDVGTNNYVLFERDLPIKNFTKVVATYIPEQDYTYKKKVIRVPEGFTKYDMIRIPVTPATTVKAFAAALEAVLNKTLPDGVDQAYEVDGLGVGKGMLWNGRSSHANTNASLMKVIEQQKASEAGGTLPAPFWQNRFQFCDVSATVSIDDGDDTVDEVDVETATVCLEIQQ
The experiment in a line: Leishmania donovani Ubiquitin Activating Enzyme (LdE1). The class given is functional. Conditions: 30 µM.

For assay [3], the target named is T2, Aspartate--tRNA(Asp/Asn) ligase (Mycobacterium tuberculosis (strain ATCC 25618 / H37Rv)) (UniProt P9WFW3). Also: in the data most compounds retested in dose-response had high values.
T2 sequence (whole entry): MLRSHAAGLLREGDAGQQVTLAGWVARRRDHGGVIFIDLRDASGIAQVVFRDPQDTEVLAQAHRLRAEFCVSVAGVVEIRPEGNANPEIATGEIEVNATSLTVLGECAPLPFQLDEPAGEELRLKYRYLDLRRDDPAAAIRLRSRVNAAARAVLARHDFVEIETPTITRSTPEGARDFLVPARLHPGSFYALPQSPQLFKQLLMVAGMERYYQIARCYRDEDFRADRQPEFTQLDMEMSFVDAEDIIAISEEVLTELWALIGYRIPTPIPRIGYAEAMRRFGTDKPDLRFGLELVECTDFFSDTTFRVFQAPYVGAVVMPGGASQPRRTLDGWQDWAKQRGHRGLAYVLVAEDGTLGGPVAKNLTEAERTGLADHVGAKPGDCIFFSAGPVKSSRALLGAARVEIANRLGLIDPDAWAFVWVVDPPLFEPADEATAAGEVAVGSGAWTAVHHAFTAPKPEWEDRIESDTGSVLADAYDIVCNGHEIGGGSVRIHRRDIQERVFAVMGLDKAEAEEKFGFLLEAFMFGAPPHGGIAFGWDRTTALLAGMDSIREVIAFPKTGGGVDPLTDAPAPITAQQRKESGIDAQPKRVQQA
The experiment in a line: Assay for Asp RNA synthetase-1 from Mycobacterium tuberculosis. Conditions: 30 µM. The class given is functional.

Assay [4] addresses AMP-activated protein kinase, AMPK (Homo sapiens) (UniProt P54646+O43741+P54619+Q9UGJ0+Q9Y478+Q13131+Q9UGI9). The assay is described as follows: AMP-dependent Kinase enzyme assay. An in vitro enzyme assay that detects ADP turnover that is directly proportional to AMPK activity. This uses naive AMPK that is activated during the assay with MK-8722. The class given is functional. Conditions: 30 µM.

Assay [5] addresses Sialic acid-binding Ig-like lectin 9 (Homo sapiens) (UniProt Q9Y336). The experiment in a line: Hs-Siglec9 ALPHAscreen SOP 20170721. Conditions: 10 µM. (In general: Alpha assays give light when donor and acceptor beads are brought close together.)
Assay [6] deals with Trypanosoma cruzi. The assay is described as follows: Trypanosoma cruzi phosphomannomutase and mannose-1-phosphate guanylyltransferase assay. The class given is functional. Conditions: 10 µM.
Assay [7] addresses T3, Arginase-2, mitochondrial (Homo sapiens) (UniProt P78540).
T3 sequence (whole entry): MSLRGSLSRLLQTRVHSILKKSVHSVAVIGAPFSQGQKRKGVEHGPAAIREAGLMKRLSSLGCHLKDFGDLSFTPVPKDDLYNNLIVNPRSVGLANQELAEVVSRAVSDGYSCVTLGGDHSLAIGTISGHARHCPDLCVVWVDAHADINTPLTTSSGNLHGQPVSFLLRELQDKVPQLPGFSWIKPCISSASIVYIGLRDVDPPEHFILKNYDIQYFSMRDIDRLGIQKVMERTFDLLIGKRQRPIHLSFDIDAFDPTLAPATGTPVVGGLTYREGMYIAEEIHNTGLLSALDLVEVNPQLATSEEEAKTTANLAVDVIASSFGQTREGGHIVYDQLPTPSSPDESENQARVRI
The assay is described as follows: in vitro enzyme assay to detect the production of urea directly proportional to the activity of Arginase II. Also: in the data most compounds retested in dose-response had high values. Conditions: 33.3 µM. The class given is functional.

For assay [8], the target named is T4, Proteasome subunit beta (Trypanosoma cruzi) (UniProt O96673).
T4 sequence (whole entry): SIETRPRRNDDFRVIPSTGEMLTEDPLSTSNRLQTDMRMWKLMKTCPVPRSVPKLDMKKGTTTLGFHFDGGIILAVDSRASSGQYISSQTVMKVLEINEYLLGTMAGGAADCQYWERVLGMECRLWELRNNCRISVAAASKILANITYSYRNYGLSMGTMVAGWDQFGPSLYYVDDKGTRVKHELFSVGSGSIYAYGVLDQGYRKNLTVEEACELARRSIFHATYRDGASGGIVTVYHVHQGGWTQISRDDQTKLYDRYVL
The assay is described as follows: Trypanosoma cruzi proteasome chymotrypsin-like activity (TcProtChymo) assay. Also: in the data most compounds retested in dose-response had high values. The class given is functional. Conditions: 9.37 µM.

The species entered for assay [9] is Homo sapiens. The assay is described as follows: To identify inhibition of the IFN signalling (Jak-Stat) pathway via expression of an eGFP reporter gene under the control of an IFN-stimulated response element (ISRE) containing MxA promoter. The class given is functional. Conditions: 30 µM. In general terms: A reporter such as luciferase makes a cellular process visible.

The target of assay [10] is Shiga toxin 2 (Escherichia coli O157:H7) (UniProt P09385+P09386). The assay is described as follows: E. coli 0.157:H7 Shiga Toxin SOP - stx2 screening assay. The class given is functional. Conditions: 30 µM.
For assay [11], the target named is T5, Tyrosyl-tRNA synthetase, putative (Trypanosoma cruzi (strain CL Brener)) (UniProt Q4DSP6).
T5 sequence (whole entry): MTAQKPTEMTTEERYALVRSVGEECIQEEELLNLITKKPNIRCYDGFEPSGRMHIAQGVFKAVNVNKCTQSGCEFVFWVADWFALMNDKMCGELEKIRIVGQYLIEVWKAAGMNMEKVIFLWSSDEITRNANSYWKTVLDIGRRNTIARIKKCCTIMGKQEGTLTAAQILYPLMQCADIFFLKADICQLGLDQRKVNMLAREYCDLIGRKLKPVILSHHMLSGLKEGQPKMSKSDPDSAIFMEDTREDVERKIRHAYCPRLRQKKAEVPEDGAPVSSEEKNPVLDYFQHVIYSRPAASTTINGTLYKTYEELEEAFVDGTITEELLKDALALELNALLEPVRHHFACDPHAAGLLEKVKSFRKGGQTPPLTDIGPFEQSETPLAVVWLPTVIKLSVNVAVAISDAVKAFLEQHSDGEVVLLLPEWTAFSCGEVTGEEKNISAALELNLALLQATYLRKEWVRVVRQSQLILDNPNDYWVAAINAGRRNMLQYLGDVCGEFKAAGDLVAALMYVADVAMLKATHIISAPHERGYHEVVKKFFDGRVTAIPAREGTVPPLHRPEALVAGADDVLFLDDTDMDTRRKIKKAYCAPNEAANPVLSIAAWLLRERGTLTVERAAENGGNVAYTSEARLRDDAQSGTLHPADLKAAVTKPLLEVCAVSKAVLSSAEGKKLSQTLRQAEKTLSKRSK
The assay is described as follows: Trypanosoma cruzi tyrosyl tRNA synthetase (TcYRS) _High Tyrosine SOP. Also: in the data most compounds retested in dose-response had high values. The class given is functional. Conditions: 30 µM.

In assay [12] the target is T5, Tyrosyl-tRNA synthetase, putative (Trypanosoma cruzi (strain CL Brener)). The experiment in a line: Trypanosoma cruzi tyrosyl tRNA synthetase (TcYRS) SOP. The class given is functional. Conditions: 30 µM.
The target in assay [13] is Chromo domain-containing protein 1 (Saccharomyces cerevisiae (strain ATCC 204508 / S288c) (Baker's yeast)) (UniProt P32657). The experiment in a line: ScCHD-1 Enzyme Inhibition Assay. Also: in the data most compounds retested in dose-response had high values. The class given is functional. Conditions: 30 µM.
Sequence of Chromo domain-containing protein 1 (Saccharomyces cerevisiae (strain ATCC 204508 / S288c) (Baker's yeast)) (P32657 whole entry, the tested form may be a part): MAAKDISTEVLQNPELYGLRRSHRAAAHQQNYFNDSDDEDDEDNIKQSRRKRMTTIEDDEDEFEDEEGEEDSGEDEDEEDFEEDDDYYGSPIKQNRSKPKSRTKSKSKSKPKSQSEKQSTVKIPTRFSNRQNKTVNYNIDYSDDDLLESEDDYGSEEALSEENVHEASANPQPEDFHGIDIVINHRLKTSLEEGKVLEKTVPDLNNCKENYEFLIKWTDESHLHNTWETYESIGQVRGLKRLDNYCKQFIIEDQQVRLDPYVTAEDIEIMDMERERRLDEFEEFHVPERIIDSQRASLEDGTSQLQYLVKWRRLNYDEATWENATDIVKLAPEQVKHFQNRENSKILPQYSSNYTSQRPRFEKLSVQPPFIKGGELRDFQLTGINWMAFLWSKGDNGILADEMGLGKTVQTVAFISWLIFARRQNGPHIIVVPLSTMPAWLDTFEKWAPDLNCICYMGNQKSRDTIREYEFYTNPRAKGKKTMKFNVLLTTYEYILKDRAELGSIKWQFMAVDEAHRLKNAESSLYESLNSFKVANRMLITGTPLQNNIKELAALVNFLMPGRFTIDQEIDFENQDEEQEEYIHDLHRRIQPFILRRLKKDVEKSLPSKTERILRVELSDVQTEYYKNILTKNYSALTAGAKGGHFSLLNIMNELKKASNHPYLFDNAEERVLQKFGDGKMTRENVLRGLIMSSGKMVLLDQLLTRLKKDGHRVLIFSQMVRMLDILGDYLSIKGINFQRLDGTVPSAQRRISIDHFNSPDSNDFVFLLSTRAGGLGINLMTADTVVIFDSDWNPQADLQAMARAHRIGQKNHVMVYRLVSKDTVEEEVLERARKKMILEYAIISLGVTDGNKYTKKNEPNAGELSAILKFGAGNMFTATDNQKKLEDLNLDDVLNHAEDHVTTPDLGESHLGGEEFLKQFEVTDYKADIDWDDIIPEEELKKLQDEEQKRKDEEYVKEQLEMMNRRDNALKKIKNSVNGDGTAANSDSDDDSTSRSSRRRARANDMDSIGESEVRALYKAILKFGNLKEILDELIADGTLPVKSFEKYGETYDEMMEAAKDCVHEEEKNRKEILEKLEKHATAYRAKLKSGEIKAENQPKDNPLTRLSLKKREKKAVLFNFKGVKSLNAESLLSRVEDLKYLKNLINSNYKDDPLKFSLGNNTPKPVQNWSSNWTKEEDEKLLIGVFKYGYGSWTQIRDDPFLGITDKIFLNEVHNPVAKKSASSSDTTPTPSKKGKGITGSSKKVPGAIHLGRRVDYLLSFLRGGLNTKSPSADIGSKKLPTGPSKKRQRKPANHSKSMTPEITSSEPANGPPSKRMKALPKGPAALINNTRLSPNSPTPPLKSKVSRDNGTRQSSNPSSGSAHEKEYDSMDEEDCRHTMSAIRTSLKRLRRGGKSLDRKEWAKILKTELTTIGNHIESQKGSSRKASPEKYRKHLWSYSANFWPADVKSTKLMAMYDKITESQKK

For part of these data: Potency and affinity values are given separately.

Sequence of Protein translocase subunit SecA (Escherichia coli (strain K12)) (P10408 whole entry): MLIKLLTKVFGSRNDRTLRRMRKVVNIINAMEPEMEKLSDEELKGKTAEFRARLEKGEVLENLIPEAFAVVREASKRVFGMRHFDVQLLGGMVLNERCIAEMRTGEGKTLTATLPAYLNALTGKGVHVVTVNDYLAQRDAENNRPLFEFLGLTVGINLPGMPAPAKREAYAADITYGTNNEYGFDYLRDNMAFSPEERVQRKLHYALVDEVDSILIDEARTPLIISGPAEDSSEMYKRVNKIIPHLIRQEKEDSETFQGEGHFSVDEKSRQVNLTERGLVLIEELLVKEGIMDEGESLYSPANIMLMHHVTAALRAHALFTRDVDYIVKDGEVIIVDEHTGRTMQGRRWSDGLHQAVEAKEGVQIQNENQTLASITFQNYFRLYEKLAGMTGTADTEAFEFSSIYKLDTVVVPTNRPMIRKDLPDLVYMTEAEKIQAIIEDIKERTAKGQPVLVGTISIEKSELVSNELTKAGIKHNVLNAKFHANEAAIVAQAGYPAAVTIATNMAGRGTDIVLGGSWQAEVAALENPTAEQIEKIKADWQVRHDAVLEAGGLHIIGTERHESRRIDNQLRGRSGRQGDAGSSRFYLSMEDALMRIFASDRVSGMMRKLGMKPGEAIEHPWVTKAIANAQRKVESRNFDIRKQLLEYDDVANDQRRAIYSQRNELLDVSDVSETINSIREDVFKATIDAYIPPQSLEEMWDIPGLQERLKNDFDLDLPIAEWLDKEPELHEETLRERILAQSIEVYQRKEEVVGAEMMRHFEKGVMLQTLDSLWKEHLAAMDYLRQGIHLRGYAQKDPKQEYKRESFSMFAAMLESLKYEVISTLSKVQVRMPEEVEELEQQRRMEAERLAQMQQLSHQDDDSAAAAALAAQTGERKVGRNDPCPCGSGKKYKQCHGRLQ
Sequence of Sialic acid-binding Ig-like lectin 9 (Homo sapiens) (Q9Y336 whole entry): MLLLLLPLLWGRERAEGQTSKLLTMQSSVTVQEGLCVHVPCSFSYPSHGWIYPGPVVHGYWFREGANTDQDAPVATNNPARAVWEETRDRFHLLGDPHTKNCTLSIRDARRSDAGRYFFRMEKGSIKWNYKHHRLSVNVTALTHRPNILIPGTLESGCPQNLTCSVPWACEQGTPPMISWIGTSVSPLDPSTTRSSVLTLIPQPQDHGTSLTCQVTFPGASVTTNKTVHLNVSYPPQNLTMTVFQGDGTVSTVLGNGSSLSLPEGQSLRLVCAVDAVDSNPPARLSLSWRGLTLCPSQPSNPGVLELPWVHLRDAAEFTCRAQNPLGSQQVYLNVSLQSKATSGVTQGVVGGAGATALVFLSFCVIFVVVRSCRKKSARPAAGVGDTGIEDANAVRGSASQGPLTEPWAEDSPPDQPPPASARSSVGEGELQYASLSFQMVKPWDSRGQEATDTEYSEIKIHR

On to `Cc1n[nH]c2c1C(c1ccc(O)c(Cl)c1)SCC(=O)N2` (stereo unspecified), for which the Percent Effect in assay [1] is -3.6%; in [2], 4%; in [3], -0.755%; in assay [4], 21.6%; in assay [5], 4.97%; in assay [6], -3.73%. Further, the Percent Effect was -6.16% in assay [7]; 5.18% in [8]; 10.7% in assay [9]; -29.6% in assay [10]; 9.52% in assay [11]; 15.4% in assay [12]. Besides, the Percent Effect in [13] is -4.99%.
With `COc1ccc(CN2C[C@@H]3OCCN(c4ncccn4)[C@@H]3C2)cc1`, the Percent Effect in assay [1] was 1.18%; in assay [2] it was 0%; in assay [3], 3.34%; in [4] it was 11.4%; in [5], 2.48%; in assay [6] it was -4.13%. The Percent Effect was 2.1% in assay [7]; 3.61% in [8]; 22.3% in assay [9]; -20% in [10]; 1.06% in assay [11]; -1.28% in assay [12]. In assay [13], the Percent Effect was found to be 0.371%.
`c1ccc(CN2C[C@@H]3OCCN(CC4CCCO4)[C@@H]3C2)nc1` (stereo partly specified): the Percent Effect is -4.3% in assay [1]; 10.8% in [2]; -0.749% in [3]; -3.75% in assay [4]; 1.76% in assay [5]; 4.01% in assay [6]. The Percent Effect in [7] stood at 15%; in assay [8] it was 15.5%; in assay [9], 22.6%; in assay [10], 4.43%; in [11], 7.57%; in [12], 15.4%. Besides, the Percent Effect in [13] was -4.89%.
As for `CCc1cnc(N2CC3(CCN(Cc4ccsc4)C3)C2)nc1`, the Percent Effect in assay [1] is -5.86%; in [2] it was 3.9%; in [3], 14.2%; in assay [5], -1.39%; in assay [6] it was -7.3%; in assay [7], 0%. Moreover, the Percent Effect in assay [8] was 9.27%; in [9], 12.9%; in [10] it was -11%; in assay [11], 8.95%; in assay [12] it was 2.56%; in assay [13] it was -4.35%.
